miR-122 sensor – inhibitors of miR-122 in Huh7 cells | Huh7 miR-122 Renilla luciferase sensor, 48 h; neutral wells = 0, positive control = 100 | activation (reporter increase), % at 12.5 µM | AID 602342 | actives 0.3% (n = 340,000);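 active = mean replicate activation score at least 90 and every replicate individually at or above 90; inconclusive = only one of the two criteria met; inactive = neither criterion met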;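 note: higher luciferase means less miR-122 activity so hits act as miR-122 inhibitors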
Wnt bcat act – activates Wnt/beta-catenin signaling in a reporter cell assay. activator, plate reader. activation, % at 9.35 µM. actives 1.2% (n = 300,000). AID 743398; in the data active = activation above about 30%, passing the limit was not always enough; inconclusive = no clear call, values can overlap the other calls;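 note: 0% = neutral control wells and 100% = positive control wells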
HIV Env fusion – inhibitors of HIV Env-mediated cell fusion | actives 1.1% (n = 360,000) | inhibition, % at 12.3 µM | AID 651610 | HeLa-JRFL Env/CEM21 cell fusion, luciferase;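 active = mean replicate inhibition score of at least 50 and every replicate individually at or above 50; inconclusive = only one of the two criteria met; inactive = mean below 50 and not all replicates reaching 50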;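 note: 0% = plate neutral controls and 100% = maraviroc near 300 nM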
MITF act – activators of MITF-driven TRPM1 promoter activity in SK-MEL-5 cells. SK-MEL-5 TRPM1-promoter luciferase, 24 h; % of positive control, neutral wells = 0. activation, % at 12.5 µM. actives 0.75% (n = 300,000);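 active = mean activation of at least 80% with every replicate also reaching 80%; inconclusive = mean reaches 80% but some replicate falls short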;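 note: 0% = neutral control wells and 100% = parthenolide positive control wells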
esBAF inh – blocks esBAF chromatin remodeling in mouse ES cells; Bmi1-luciferase knock-in reporter, 24 h; 100% = twice the neutral-well signal; reporter increase, % at 12.5 µM; actives 2% (n = 350,000); AID 602393; in the data active = activation above about 40%; inconclusive = no clear call, values can overlap the other calls;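 note: 0% = median of the plate's neutral control wells and 100% = double that signal; a rise in the Bmi1 reporter signal indicates esBAF inhibition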
Starred values were filed as active, the others as inactive; ? = inconclusive; / = not tested or not shown; [ ] = another dose, or the depositor's remark. The list is not random: actives were taken first. Their share in the collection is about 3.4%.

SMILES	miR-122 sensor	Wnt bcat act	HIV Env fusion	MITF act	esBAF inh
CC(C)CNS(=O)(=O)c1cc2c3c(c1)CCC(=O)N3CCC2	93.3*	-1.3	-1.0	6.1	1.3
COc1ccc(NC(=O)N2CCCCN3[C@H](CO)[C@@H](c4ccc(C5=CCCC5)cc4)[C@@H]3C2)cc1	16.3[16.7 µM]	/	/	/	/
COc1ccccc1NC(=O)Nc1ccc(C(=O)N2CCCCC2)cc1	2.3	15.1	-49.9	111.1*	36.8
CCCOC(=O)c1ccc(NC(=O)C(=O)NCC2CCCO2)cc1 (stereo unspecified)	-5.8	-1.5	4.6	39.8	/
O=C(C[C@H]1C=C[C@H](NC(=O)C2CC2)[C@@H](CO)O1)Nc1nccs1	/	/	7.5[16.7 µM]	/	-3.8
Nc1nc(SCC(=O)N2CCc3ccccc3C2)[nH]c(=O)c1-c1ccccc1	-1.4	11.0	-23.2	3.7	56.0*
Cc1ccccc1-c1ccc(C(=O)Nc2cccc(F)c2)o1	12.9	26.6	21.0	52.6	45.1*
CCCCSc1nnc(CCCCCNC(=O)OC(C)(C)C)o1	-1.8	/	55.2*	-7.4	9.4
O=C(C[C@H]1C[C@@H]2c3cc(NC(=O)c4ccc5c(c4)OCO5)ccc3O[C@@H]2[C@@H](CO)O1)NCc1ccc(Oc2ccccc2)cc1	1.6[16.7 µM]	/	9.0[16.7 µM]	/	3.8
Cc1c(C(=O)N2CCN(C)CC2)oc2c1C(=O)CC(C)(C)C2	8.1	-0.5	/	1.9	-1.8
COc1ccc(-c2noc(-c3ccccc3C(=O)Nc3cccc(OC)c3)n2)cc1	14.5	0.0	/	12.7	12.3
CCCCc1c(-c2ccccc2OC)ncn1C(C)c1ccccc1 (stereo unspecified)	/	-1.3	76.3*	/	/
COc1ccc(NC(=O)NC[C@@H]2CC[C@@H](Cc3ccc(-c4ccccc4)cc3)O2)cc1	-3.5	13.5	31.4	24.7	20.7
CC(=O)c1sc(NC(=O)c2ccc3c(c2)OCO3)nc1C	-4.6	39.2*	-92.6	114.1*	23.0
C[C@H](CO)N1C[C@H](C)[C@H](CN(C)CC2CC2)Oc2cc(C#Cc3ccncc3)ccc2S1(=O)=O	-2.7[16.7 µM]	/	3.1[16.7 µM]	/	2.3
Oc1ccccc1C(Nc1nccs1)c1ccc2cccnc2c1O (stereo unspecified)	33.2	0.3	59.9*	-15.2	-18.3
O=[N+]([O-])c1cccc(-c2nnc(-c3ccccc3F)o2)c1	/	49.4*	-56.2	/	40.0
C[C@H]1CCCCO[C@@H](CN(C)C(=O)Nc2ccccc2)[C@@H](C)CN([C@@H](C)CO)C(=O)c2cc(NC(=O)c3ccccc3)ccc2O1	-2.0[16.7 µM]	/	-30.8[16.7 µM]	/	1.6
O=C(NCCCCCCNC(=O)c1cccs1)c1cccs1	/	25.9	4.1	6.9	/
O/C(=C\c1nc2ccccc2[nH]1)c1cccs1	1.8	39.3*	-34.6	5.5	41.7*
CCCC#Cc1ccc2c(c1)O[C@H](CN(C)S(=O)(=O)c1cccc(OC)c1)[C@H](C)CN([C@H](C)CO)S2(=O)=O	56.8	-2.1	38.2[16.7 µM]	/	-2.1
CCCCNS(=O)(=O)c1ccc2nc(SCC(=O)Nc3sccc3C#N)[nH]c2c1	202.3*	-3.2	12.4	-29.3	/
FC(F)(F)c1cnc(N2CCCN(C(=S)Nc3ccccc3)CC2)c(Cl)c1	-37.1	-5.5	87.1*	-26.7	17.9
Cc1noc(C)c1S(=O)(=O)Nc1ccc2c(c1)CC(=O)N([C@@H](C)CO)C[C@@H](C)[C@H](CN(C)S(C)(=O)=O)O2	12.8[16.7 µM]	/	1.6[16.7 µM]	/	-1.5
CC1(C)CC(/C=C/c2ccccc2)=Nc2ccccc2N1	/	-4.5	-11.2	95.0*	/
SMILES	miR-122 sensor	Wnt bcat act	HIV Env fusion	MITF act	esBAF inh
C=CCNC(=O)C1CC(=O)N(c2ccc(OCc3ccc(F)cc3)cc2)C1 (stereo unspecified)	-1.7	37.1*	-22.7	46.6	?
C[C@H]1CN([C@@H](C)CO)C(=O)c2cccc(NC(=O)NC3CCCCC3)c2O[C@@H]1CN(C)Cc1ccc(C(F)(F)F)cc1	121.0*[16.7 µM]	/	9.7[16.7 µM]	/	-0.2
CCc1ccc(OCCNC(=O)c2ccccc2SCc2ccc(F)cc2)cc1	-3.4	/	57.6*	/	-4.0
C/C(=N\NC(=O)c1cccc(S(=O)(=O)Nc2cccc(Cl)c2)c1)c1cccs1	148.4*	-3.6	1.2	2.6	-3.1
CCOC(=O)c1cnn(-c2ccccc2)c1-n1cccc1	-4.8	6.4	-10.7	0.5	-4.0
CC(C)[C@@H](C)NC(=O)N(C)C[C@H]1OCc2ccccc2-c2ccccc2C(=O)N([C@H](C)CO)C[C@@H]1C	/	/	13.1[16.7 µM]	/	-13.9
O=C(C[C@@H]1C[C@H]2c3cc(NC(=O)Nc4ccccc4)ccc3O[C@H]2[C@H](CO)O1)NCCN1CCCCC1	5.7[16.7 µM]	/	-12.3[16.7 µM]	/	0.5
Cc1ccc(C(=O)Nc2ccc3c(c2)CCC3)cc1S(=O)(=O)N1CCOCC1	6.3	?	-15.0	25.7	62.4*
Cc1cccc(-c2nc3ccccc3c(=O)[nH]2)c1	8.0	25.7	-22.4	96.8*	7.9
CCCNC(=O)[C@H]1[C@H](CO)[C@H]2Cn3c(ccc(-c4cccc(F)c4)c3=O)[C@H]2N1C(=O)CC	-4.6[16.7 µM]	/	/	/	-1.8
Clc1ccc(-n2ncc3c(NCc4ccccn4)ncnc32)cc1	6.3	26.9	-39.7	37.8	67.9*
CCCC#Cc1cnc2c(c1)C(=O)N([C@@H](C)CO)C[C@@H](C)[C@H](CN(C)C(=O)c1cnccn1)O2	4.6[16.7 µM]	/	-15.7[16.7 µM]	/	5.6
CNC[C@H]1Oc2ccc(NC(=O)Nc3c(C)noc3C)cc2C(=O)N([C@@H](C)CO)C[C@@H]1C	-3.0[16.7 µM]	/	-11.5[16.7 µM]	/	-5.9
Cc1nc2ccc(OC(=O)c3ccccc3)cc2s1	0.8	1.0	9.9	-2.9	2.5
O=C(c1ccc(C(F)(F)F)cc1)N(CCCn1ccnc1)C(c1ccccn1)c1nc2ccccc2[nH]1 (stereo unspecified)	4.5	12.2	64.7*	/	21.3
O=C(NCCCc1ccccc1)c1ccccc1O	-4.8	6.8	-5.9	44.4	70.0*
CN1CCN(C(=O)c2cc3c(c(-c4cccc(-c5ccc(C(=O)N(C)C)cc5)c4)n2)[C@H](CCO)N([S@@](=O)C(C)(C)C)C3)CC1	/	/	4.7[16.7 µM]	/	-2.1
CN1C[C@@H]2[C@H](c3ccccc31)[C@@H](CO)N2Cc1ccccc1	-23.8[16.7 µM]	/	/	/	6.0
O=C(c1ccc2c(=O)n3c(nc2c1)CCCCC3)N1CCCCC1	-8.6	3.9	-3.9	-3.4	3.3
COc1cccc2cc(-c3ccnc(N)n3)oc12	-5.9	4.6	-75.4	47.2	44.9*
Cc1ccc(C)c(NC(=O)c2cc(-c3cc(C)ccc3O)n[nH]2)c1	/	25.6	-46.8	117.5*	50.3*
Oc1c(C(Nc2ccccn2)c2ccccn2)ccc2cccnc12 (stereo unspecified)	15.2	76.2*	-252.0	-70.0	/
C[C@H]1CCCCO[C@H](CN(C)C(=O)Nc2ccc(C(F)(F)F)cc2)[C@@H](C)CN([C@@H](C)CO)C(=O)c2cc(NC(=O)Nc3ccc4c(c3)OCO4)ccc2O1	-3.2[16.7 µM]	/	72.0*[16.7 µM]	/	5.4
COc1ccc(C2CC(c3ccc4ccccc4c3)=NN2C(=O)CN2CCC(C(N)=O)CC2)cc1 (stereo unspecified)	-2.0	-1.5	-18.2	78.4	48.5*
Cc1ccc(S(=O)(=O)N2CCC[C@H]2C(=O)OCc2cc(=O)oc3cc(C)ccc23)cc1	-6.8	3.0	-0.1	11.5	/
C[C@@H]1CN([C@H](C)CO)C(=O)Cc2cc(NC(=O)Nc3cccc4ccccc34)ccc2O[C@H]1CN(C)S(=O)(=O)c1cn(C)cn1	2.2[16.7 µM]	/	-0.2[16.7 µM]	/	0.5
COc1ccc(NC(=O)Nc2ccc3c(c2)C(=O)N([C@H](C)CO)C[C@H](C)[C@H](CN(C)S(=O)(=O)c2ccc(F)cc2)O3)cc1	-3.9[16.7 µM]	/	69.3*[16.7 µM]	/	-1.5
Cc1ccc(NC(=O)CCc2nnc3ccc(N4CCC5(CC4)OCCO5)nn23)nc1	-1.4	-0.4	-6.3	-3.5	3.1
